Measurements published in PubChem BioAssay (Tox21).
Several values for one entry are separate records, joined by “and”; a condition that tells them apart may be missing. Equal entries are not always repeated. Inconclusive results are not listed. Where a structure was tested more than once in an assay, its records may differ in their call. Activity calls are given as the source filed them. Unless noted, the call rests on the fitted dose curve; in most records, active means well fitted curve in the direction sought with a large enough effect in the repeat runs; inconclusive means weak or mixed curves; inactive means no such curve, though single readings can be large; an effect the other way counts as inactive or inconclusive.

How the values were obtained:
[1] = qHTS assay to identify small molecule antagonists of the thyroid receptor (TR) signaling pathway - cell viability counter screen (AID 743064); further: nearly all actives have a fitted effect of over 50% in size; further: potency means the concentration at half of the fitted maximal effect
Outline: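 Viability of T3-stimulated (1 nM final) GH3.TRE-Luc cells is measured by CellTiter-Fluor fluorescence after 23.5 h compound exposure at 37 °C plus 30 min reagent incubation.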

[2] = qHTS assay to identify small molecule antagonists of the thyroid receptor (TR) signaling pathway (AID 743065); further: nearly all actives have a fitted effect of over 55% in size; further: potency means the concentration at half of the fitted maximal effect
Outline: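 Antagonism measured as loss of luciferase signal in GH3 cells stably carrying a TRE-luciferase reporter, co-treated with compound and T3 (1 nM final) for 23.5 h at 37 C. Viability was read in the same well by CellTiter-Fluor.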

[3] = test system: thyroid hormone receptor (rat, GH3 cells); assay: qHTS assay to identify small molecule agonists of the thyroid receptor (TR) signaling pathway (AID 743066; calls by dose curve)
[4] = target: Estrogen receptor (Homo sapiens) (UniProt P03372); assay: qHTS assay to identify small molecule antagonists of the estrogen receptor alpha (ER-alpha) signaling pathway (AID 743069; active means well fitted curve in the direction sought with a large enough effect in the signal ratio in the repeat runs, not every such curve was filed as active; the % refers to the signal ratio)
Estrogen receptor (Homo sapiens), sequence (P03372 whole entry, looked up): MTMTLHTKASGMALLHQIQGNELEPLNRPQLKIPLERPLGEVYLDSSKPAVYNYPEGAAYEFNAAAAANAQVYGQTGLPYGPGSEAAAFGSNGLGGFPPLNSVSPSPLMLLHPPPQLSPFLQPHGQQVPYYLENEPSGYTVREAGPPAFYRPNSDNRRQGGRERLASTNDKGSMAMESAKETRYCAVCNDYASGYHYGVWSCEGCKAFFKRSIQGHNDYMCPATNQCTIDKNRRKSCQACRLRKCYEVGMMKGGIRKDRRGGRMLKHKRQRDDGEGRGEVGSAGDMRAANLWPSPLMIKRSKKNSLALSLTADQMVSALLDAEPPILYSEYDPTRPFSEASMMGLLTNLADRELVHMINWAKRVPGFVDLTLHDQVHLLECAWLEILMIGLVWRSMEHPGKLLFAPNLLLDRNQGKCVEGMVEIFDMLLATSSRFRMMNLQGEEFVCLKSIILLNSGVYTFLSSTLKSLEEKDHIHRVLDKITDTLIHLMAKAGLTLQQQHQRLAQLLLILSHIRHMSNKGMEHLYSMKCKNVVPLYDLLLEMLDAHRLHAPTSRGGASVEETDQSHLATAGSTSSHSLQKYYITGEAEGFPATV
Outline: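 Antagonist mode: compounds in DMSO were co-added with 17beta-estradiol to ER-alpha-bla HEK293 cells (2% charcoal-stripped serum) and left 18 h at 37C. Reporter inhibition was measured as FRET fluorescence after 2 h LiveBLAzer substrate at room temperature.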

[5] = qHTS assay to identify small molecule antagonists of the estrogen receptor alpha (ER-alpha) signaling pathway - cell viability counter screen (AID 743074; calls by dose curve;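 further: HEK293 cells carrying ER-alpha-UAS-bla reporter stimulated with 17beta-estradiol; nearly all actives have a fitted effect of over 45% in size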)
[6] = target: Estrogen receptor (Homo sapiens) (UniProt P03372); assay: qHTS assay to identify small molecule agonists of the estrogen receptor alpha (ER-alpha) signaling pathway (AID 743075; calls by dose curve;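 further: HEK293 GripTite cells with ER-alpha and UAS-driven beta-lactamase reporter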)
[7] = target: Estrogen receptor (Homo sapiens) (UniProt P03372); assay: qHTS assay to identify small molecule agonists of the estrogen receptor alpha (ER-alpha) signaling pathway using the BG1 cell line (AID 743079); further: nearly all actives have a fitted effect of over 20% in size; further: potency means the concentration at half of the fitted maximal effect
[8] = qHTS assay to identify small molecule antagonists of the estrogen receptor alpha (ER-alpha) signaling pathway using the BG1 cell line (AID 743080; calls by dose curve;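 further: BG1 cells stimulated with 17beta-estradiol alongside compound; nearly all actives have a fitted effect of over 25% in size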; further: potency means the concentration at half of the fitted maximal effect)
Outline: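 Quantitative HTS on the Tox21 10K library: BG1 cells with endogenous ER-alpha and ERE-luciferase reporter, 17beta-estradiol stimulation, 21.5 h compound exposure, luminescence endpoint with parallel fluorescence cytotoxicity counter-read.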

[9] = qHTS assay to identify small molecule antagonists of the estrogen receptor alpha (ER-alpha) signaling pathway using the BG1 cell line - cell viability counter screen (AID 743081);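 further: compound given together with 17beta-estradiol as the ER stimulus; series mostly up to about 70 µM; nearly all actives have a fitted effect of over 45% in size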
[10] = target: Aromatase (Homo sapiens) (UniProt P11511); assay: qHTS assay to identify aromatase inhibitors (AID 743083); further: nearly all actives have a fitted effect of over 55% in size; further: potency means the concentration at half of the fitted maximal effect
Aromatase (Homo sapiens), sequence (P11511 whole entry, looked up): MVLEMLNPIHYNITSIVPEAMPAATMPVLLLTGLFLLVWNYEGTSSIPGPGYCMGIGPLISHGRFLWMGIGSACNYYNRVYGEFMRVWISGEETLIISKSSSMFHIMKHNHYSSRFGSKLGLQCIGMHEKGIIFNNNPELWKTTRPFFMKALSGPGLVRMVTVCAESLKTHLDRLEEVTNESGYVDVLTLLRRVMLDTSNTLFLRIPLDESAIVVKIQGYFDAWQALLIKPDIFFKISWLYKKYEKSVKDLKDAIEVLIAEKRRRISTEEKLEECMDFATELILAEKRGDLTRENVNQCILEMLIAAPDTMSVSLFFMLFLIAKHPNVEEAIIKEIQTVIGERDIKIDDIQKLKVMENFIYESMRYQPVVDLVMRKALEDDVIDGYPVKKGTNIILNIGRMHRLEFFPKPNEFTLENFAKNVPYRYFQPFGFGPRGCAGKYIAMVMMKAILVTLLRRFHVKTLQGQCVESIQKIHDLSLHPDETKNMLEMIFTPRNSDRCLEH

[11] = qHTS assay to identify aromatase inhibitors - cell viability counter screen (AID 743084);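 further: cells stimulated with testosterone during compound exposure; nearly all actives have a fitted effect of over 55% in size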; further: potency means the concentration at half of the fitted maximal effect
[12] = target: Aryl hydrocarbon receptor (Homo sapiens) (UniProt P35869); assay: qHTS assay to identify small molecule that activate the aryl hydrocarbon receptor (AhR) signaling pathway (AID 743085); further: nearly all actives have a fitted effect of over 15% in size; further: potency means the concentration at half of the fitted maximal effect;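 on activation: HG2L7.5c1 human HepG2 liver cells with stably integrated DRE-driven firefly reporter; series mostly up to about 70 µM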
Aryl hydrocarbon receptor (Homo sapiens), sequence (P35869 whole entry, looked up): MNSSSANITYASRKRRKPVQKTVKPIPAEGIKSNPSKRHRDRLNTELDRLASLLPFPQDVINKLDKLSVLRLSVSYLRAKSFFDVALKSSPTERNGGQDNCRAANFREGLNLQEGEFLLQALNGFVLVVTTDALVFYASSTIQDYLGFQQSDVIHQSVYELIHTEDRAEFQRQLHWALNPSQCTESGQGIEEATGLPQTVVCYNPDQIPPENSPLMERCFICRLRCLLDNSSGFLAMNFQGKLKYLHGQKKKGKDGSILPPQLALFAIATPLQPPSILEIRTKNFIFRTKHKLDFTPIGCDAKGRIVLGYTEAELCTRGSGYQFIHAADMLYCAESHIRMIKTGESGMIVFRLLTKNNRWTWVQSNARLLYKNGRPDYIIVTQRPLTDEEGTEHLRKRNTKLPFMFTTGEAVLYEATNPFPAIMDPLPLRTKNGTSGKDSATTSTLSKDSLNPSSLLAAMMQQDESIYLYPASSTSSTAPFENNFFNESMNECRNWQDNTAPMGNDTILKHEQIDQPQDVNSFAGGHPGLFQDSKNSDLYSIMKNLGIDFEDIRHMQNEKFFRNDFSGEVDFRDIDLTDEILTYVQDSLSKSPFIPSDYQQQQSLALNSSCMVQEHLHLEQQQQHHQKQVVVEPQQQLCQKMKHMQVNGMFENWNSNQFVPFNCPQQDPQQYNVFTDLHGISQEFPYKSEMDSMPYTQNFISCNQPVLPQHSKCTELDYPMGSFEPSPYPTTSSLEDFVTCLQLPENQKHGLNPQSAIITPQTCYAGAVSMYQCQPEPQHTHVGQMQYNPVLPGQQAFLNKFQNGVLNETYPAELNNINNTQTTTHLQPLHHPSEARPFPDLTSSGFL
Outline: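 A multiplexed format paired cell viability (CellTiter-Fluor fluorescence) with AhR-dependent luciferase output (ONE-Glo luminescence) in the same wells of HepG2 DRE-luc cells after 24 h compound exposure at 37C.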

[13] = qHTS assay to identify small molecule that activate the aryl hydrocarbon receptor (AhR) signaling pathway - cell viability counter screen (AID 743086);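 further: HepG2 liver cells carrying the AhR DRE luciferase reporter; series mostly up to about 70 µM; nearly all actives have a fitted effect of over 45% in size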
Outline: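 Cytotoxicity counter screen: CellTiter-Fluor signal (30 min, 37 C) in 4000 HepG2 cells/well carrying the DRE-luciferase reporter, following 24 h compound exposure at 37 C.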

[14] = target: Peroxisome proliferator-activated receptor gamma (Homo sapiens) (UniProt P37231); assay: qHTS assay to identify small molecule agonists of the peroxisome proliferator-activated receptor gamma (PPARg) signaling pathway (AID 743094; active means well fitted activation curve with a large enough effect in the signal ratio in the repeat runs, not every such curve was filed as active; the % refers to the signal ratio)
Peroxisome proliferator-activated receptor gamma (Homo sapiens), sequence (P37231 whole entry, looked up): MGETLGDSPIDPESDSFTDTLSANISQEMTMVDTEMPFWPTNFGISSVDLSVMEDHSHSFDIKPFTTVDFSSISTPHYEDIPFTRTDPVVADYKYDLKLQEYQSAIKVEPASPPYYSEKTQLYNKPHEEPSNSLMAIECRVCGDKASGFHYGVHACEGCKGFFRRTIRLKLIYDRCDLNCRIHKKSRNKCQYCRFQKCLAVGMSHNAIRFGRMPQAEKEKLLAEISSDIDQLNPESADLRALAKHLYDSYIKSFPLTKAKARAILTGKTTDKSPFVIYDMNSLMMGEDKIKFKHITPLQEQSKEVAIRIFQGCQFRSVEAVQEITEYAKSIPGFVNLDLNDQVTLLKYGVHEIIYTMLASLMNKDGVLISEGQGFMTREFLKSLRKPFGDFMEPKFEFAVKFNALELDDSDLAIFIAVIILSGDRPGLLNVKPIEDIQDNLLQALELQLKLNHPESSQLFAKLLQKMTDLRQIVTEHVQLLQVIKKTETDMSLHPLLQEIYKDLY
Outline: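 Agonism was assessed in a beta-lactamase reporter system, HEK293H cells with a stably integrated UAS-bla construct under PPARg control; the 17 h treatment at 37C preceded a 1 h room-temperature FRET substrate read.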

[15] = target: Peroxisome proliferator-activated receptor gamma (Homo sapiens) (UniProt P37231); assay: qHTS assay to identify small molecule antagonists of the peroxisome proliferator-activated receptor gamma (PPARg) signaling pathway (AID 743191; calls by dose curve; further: series mostly up to about 63 µM; nearly all actives have a fitted effect of over 30% in size)
Outline: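 Beta-lactamase reporter under UAS control in HEK293H PPARg-bla cells; compound treatment 17 h at 37C. Read-out: fluorescence intensity after 1 h room-temperature incubation with LiveBLAzer B/G FRET substrate.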

[16] = qHTS assay to identify small molecule antagonists of the peroxisome proliferator-activated receptor gamma (PPARg) signaling pathway - cell viability counter screen (AID 743194); further: nearly all actives have a fitted effect of over 55% in size
Outline: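 Viability was measured as CellTiter-Glo luminescence in GeneBLAzer PPARg UAS-bla HEK293H cells. These cells had been exposed 17 h at 37 C to compounds together with rosiglitazone at 50 nM final, with the beta-lactamase readout taken in the same wells.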

[17] = qHTS assay for small molecule agonists of the antioxidant response element (ARE) signaling pathway - cell viability counter screen (AID 743203; calls by dose curve; further: nearly all actives have a fitted effect of over 55% in size)
Outline: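 ATP content via CellTiter-Glo luminescence served as the viability measure. Cells: ARE-bla HepG2, 2,000 per well. Exposure: 16 hrs, 37C/5% CO2.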

[18] = qHTS assay for small molecule activators of the heat shock response signaling pathway - cell viability counter screen (AID 743209); further: nearly all actives have a fitted effect of over 50% in size
Outline: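 Compounds dissolved in DMSO were added to overnight-plated HSE-bla HeLa cells and left 5 h at 37 C. Cell viability was quantified by luminescence using CellTiter-Glo.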

[19] = qHTS assay for small molecule activators of the heat shock response signaling pathway (AID 743210; active means well fitted activation curve with a large enough effect in the signal ratio in the repeat runs, with a control signal flat, not every such curve was filed as active; the % refers to the signal ratio; further: series mostly up to about 63 µM)
Outline: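 Compound exposure lasted 5 h at 37 C in HeLa cells carrying a heat-shock-element-driven beta-lactamase reporter. Read-out: fluorescence intensity after 2.5 h room-temperature loading with LiveBLAzer B/G FRET substrate.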

[20] = qHTS assay for small molecule agonists of the antioxidant response element (ARE) signaling pathway (AID 743202; active means well fitted activation curve with a large enough effect in the signal ratio in the repeat runs, not every such curve was filed as active; the % refers to the signal ratio; further: potency means the concentration at half of the fitted maximal effect)
Outline: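 After 16 hours of compound treatment at 37 C, HepG2 cells with a stably integrated ARE-driven beta-lactamase reporter were loaded 2 hours at room temperature with LiveBLAzer B/G FRET substrate and fluorescence intensity measured.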

Measured: Potency

CC(=O)c1ccccc1
not listed: [20]
inactive: all other assays above

C=C(C)C(=O)O[C@H]1C[C@@H]2CC[C@@]1(C)C2(C)C
not listed: [4]
inactive: all other assays above

OC[C@H]1O[C@@](CO)(O[C@H]2O[C@H](CO)[C@@H](O)[C@H](O)[C@H]2O)[C@@H](O)[C@@H]1O
not listed: [4] | [20]
inactive: all other assays above

Cc1cc(C)c(C)cc1C
not listed: [4] | [20]
inactive: all other assays above

Cc1ccc(N(C)C)cc1
inactive and 68.6 µM (active): [12]
active: [7] 61.1 µM
not listed: [4] | [19]
inactive: all other assays above

CCCCCCCCCCCCCCO
not listed: [20]
inactive: all other assays above

Cc1cnc(C(=O)NCCc2ccc(S(=O)(=O)NC(=O)NC3CCCCC3)cc2)cn1
not listed: [10] | [12] | [15] | [20]
inactive: all other assays above

CCCCC(CC)COC(=O)CCCCC(=O)OCC(CC)CCCC (centres undefined)
inactive: all assays above

c1ccc2scnc2c1
inactive and 19.3 µM (active): [12]
not listed: [4]
inactive: all other assays above

O=S1(=O)CC=CC1
not listed: [4]
inactive: all other assays above

O=C(O)CCCCCCCCCCC(=O)O
inactive and 61.1 µM (active): [7]
not listed: [4] | [14] | [15]
inactive: all other assays above

CC(=O)CC(=O)Nc1ccccc1
not listed: [4] | [6] | [7] | [8] | [20]
inactive: all other assays above

Cc1ccc(S(N)(=O)=O)cc1
not listed: [4] | [6] | [7] | [8] | [20]
inactive: all other assays above

CCCCCCCCCCCCOCCO
not listed: [4] | [6] | [7] | [8]
inactive: all other assays above

Fc1ccc(Br)cc1
not listed: [4] | [20]
inactive: all other assays above

CCCCCC(N)=O
not listed: [4] | [6] | [7] | [8]
inactive: all other assays above

CC[C@H](C)C(=O)O[C@H]1C[C@@H](C)C=C2C=C[C@H](C)[C@H](CC[C@@H]3C[C@@H](O)CC(=O)O3)[C@H]21
active: [1] 62 µM and 60.8 µM | [2] 62 µM and 54.2 µM | [10] 11.9 µM and 34.9 µM and 27.2 µM
inactive and 62 µM (active): [11]
not listed: [4] | [8] | [18] | [20]
inactive: all other assays above

c1ccc(OCCOc2ccccc2)cc1
active: [7] 61.1 µM and 54.5 µM
not listed: [4] | [8] | [12]
inactive: all other assays above

CC1CCC2CC1C2(C)C (centres undefined)
not listed: [4] | [6] | [7] | [8]
inactive: all other assays above

O=C1CCC(N2C(=O)c3ccccc3C2=O)C(=O)N1 (centres undefined)
not listed: [4] | [6] | [7] | [8]
inactive: all other assays above

CC1CCC(C(C)C)C(O)C1 (centres undefined)
not listed: [4] | [6] | [7] | [8] | [19]
inactive: all other assays above

C=C(C)C(=O)Nc1ccc(Cl)c(Cl)c1
active: [2] 49.1 µM and 54.3 µM | [8] 69.3 µM and 68.3 µM | [12] 69.3 µM and 54.3 µM | [20] 19.5 µM and 27.2 µM
not listed: [4] | [13] | [14] | [15] | [16]
inactive: all other assays above

C=CCOC(=O)c1ccccc1C(=O)OCC=C
not listed: [4] | [10]
inactive: all other assays above

O=C=NCCCCCCN=C=O
not listed: [4] | [20]
inactive: all other assays above

CCCC(C)=O
not listed: [4] | [6] | [7] | [8]
inactive: all other assays above

Nc1ccccc1[N+](=O)[O-]
not listed: [4] | [6] | [7] | [8] | [20]
inactive: all other assays above

C[Si](O[Si](C)(C)C)O[Si](C)(C)C
not listed: [4] | [6] | [7] | [8]
inactive: all other assays above

CN(C)CCOCCN(C)C
62.3 µM (active) and inactive: [12]
not listed: [4] | [6] | [7] | [8]
inactive: all other assays above

CC(=O)OCC(=O)[C@@]12N=C(C)O[C@@H]1C[C@H]1[C@@H]3CCC4=CC(=O)C=C[C@]4(C)[C@H]3[C@@H](O)C[C@@]12C
active: [7] 16.8 µM
not listed: [4] | [8] | [12] | [20]
inactive: all other assays above

CC(=O)CC(=O)Nc1ccccc1C
not listed: [4] | [20]
inactive: all other assays above

CCCCCC/C(C=O)=C\c1ccccc1
not listed: [4] | [6] | [7] | [8]
inactive: all other assays above

CC(C)(N)CO
not listed: [4] | [20]
inactive: all other assays above
